Bioassay records as filed in PubChem BioAssay.
VDR inhibitor – Inhibitors of the vitamin D receptor (VDR): qHTS; VDR-SRC2-3 peptide fluorescence polarization, 2 h; Potency, µM, hits mostly inhibitors; 400,000 tested, 0.93% active
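Two reagent solutions held at 4 deg C in the dark were dispensed, compounds pinned at 23 nl, and the mixture incubated 2 h at room temperature. Read-out: fluorescence polarization of VDR–SRC2-3 peptide binding.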
CCT modulator – High-Throughput Screening for Modulators of Cytosolic Chaperonin Activity. purified chaperonin ATPase assay, HTRF ADP detection, 30 min. activity change, % (concentration not given with the values), hits read low. 360,000 tested, 0.3% active. AID 651819, 2012; in the data active means activity change below about -30%
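Nucleotide hydrolysis assay: TRiC at 20–40 nM final (set by batch activity) with 10 uM ATP, 30 min at 37 °C, in presence of 76 uM compound. Detection by competitive ADP HTRF, 30 min ambient.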
Sfp inh – qHTS Assay for Inhibitors of Bacillus subtilis Sfp phosphopantetheinyl transferase (PPTase); 4'-phosphopantetheinyl transferase ffp (Bacillus subtilis), Q9F4F7; Biochemical Sfp PPTase activity, qHTS; Potency, µM, hits mostly inhibitors; 310,000 tested, 3.5% active;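 further: the enzyme is Sfp with the accession as filed and its product quenches rhodamine fluorescence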
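Fluorescence-quenching assay with 15 nM Sfp, 5 uM rhodamine-CoA and 12.5 uM BHQ-2-labelled ybbR peptide in pH 7.6 Hepes/MgCl2 buffer. Enzyme was pre-incubated with compound for 15 min at room temperature. Rate was taken from the 30-min fluorescence change (525/598 nm).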
Mm-Cpn inhibitor – Inhibitors of TCP-1 ring complex (TRiC) of Methanococcus maripaludis (MmCpn): qHTS | purified Mm-Cpn ATPase, ADP Transcreener TR-FRET | Potency, µM (highest dose often 76.9 µM), hits mostly inhibitors | Chaperonin Mm-Cpn (Methanococcus maripaludis) | 330,000 tested, 0.031% active; further: nearly all actives have a fitted effect of over 80% in size
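TR-FRET (320 nm excitation; 590 and 665 nm emission) reports ADP made from 10 uM ATP by 25 nM enzyme; compounds were preincubated 10 min, reaction run 30 min, both at 37°C.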
G9a inh – qHTS Assay for Inhibitors of Histone Lysine Methyltransferase G9a; AID 504332, 2011; Histone-lysine N-methyltransferase EHMT2 (Homo sapiens), Q96KQ7; G9a H3K9 monomethylation, AlphaScreen, 2 h; Potency, µM (highest dose often 102 µM), most hits filed as inhibitors; 350,000 tested, 8.8% active; further: nearly all actives have a fitted effect of over 75% in size
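Signal arises when biotinylated H3K9 peptide, once monomethylated, bridges streptavidin donor and antibody-captured acceptor beads. Enzyme at 20 nM was preincubated 15 min with test compounds; peptide 500 nM and SAM 20 uM then reacted for 2 h.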
PLK1 PBD inh – qHTS for Inhibitors of PLK1-PDB (polo-like kinase 1 - polo-box domain): Primary Screen. Serine/threonine-protein kinase PLK1 (Homo sapiens), P53350. Plk1 PBD binding of FITC phosphopeptide, fluorescence polarization. Potency, µM, actives largely listed as inhibitors. 360,000 tested, 2.8% active; further: series mostly up to about 57 µM; nearly all actives have a fitted effect of over 65% in size
Target sequence (P53350 whole entry, looked up, the tested form may be a part): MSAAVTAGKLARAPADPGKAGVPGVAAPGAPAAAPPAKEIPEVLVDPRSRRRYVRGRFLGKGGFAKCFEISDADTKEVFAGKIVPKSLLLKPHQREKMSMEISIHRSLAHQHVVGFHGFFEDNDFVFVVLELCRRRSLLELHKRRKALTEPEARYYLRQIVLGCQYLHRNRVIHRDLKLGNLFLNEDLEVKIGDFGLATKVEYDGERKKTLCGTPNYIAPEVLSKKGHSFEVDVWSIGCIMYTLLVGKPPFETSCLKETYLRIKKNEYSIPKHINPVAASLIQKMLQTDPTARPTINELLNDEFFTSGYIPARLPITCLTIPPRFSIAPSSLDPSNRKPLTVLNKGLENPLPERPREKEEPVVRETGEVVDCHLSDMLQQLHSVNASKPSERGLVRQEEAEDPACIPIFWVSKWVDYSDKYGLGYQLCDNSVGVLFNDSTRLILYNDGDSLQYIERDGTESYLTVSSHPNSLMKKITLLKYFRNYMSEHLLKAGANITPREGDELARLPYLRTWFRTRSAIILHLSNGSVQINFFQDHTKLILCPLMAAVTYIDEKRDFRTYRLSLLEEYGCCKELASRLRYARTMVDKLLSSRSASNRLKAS
Hits are given with their value; – = inactive; ? = inconclusive; · = not tested or not shown; [ ] = another dose, or the depositor's remark. Shown are actives, neighbours in structure and some others; about 10% of the full set was active somewhere. Unless noted, the call rests on the fitted dose curve; in most records, active means well fitted curve in the direction sought with a large enough effect; inconclusive means small, poorly fitted or top-dose-only effect, or another doubt; inactive means no such curve, though single readings can be large; an effect the other way counts as inactive or inconclusive.

SMILES	VDR inhibitor	CCT modulator	Sfp inh	Mm-Cpn inhibitor	G9a inh	PLK1 PBD inh
CCOc1ccc(NC(=O)Cn2cc(C(=O)c3ccc(C)c(C)c3)c(=O)c3cc4c(cc32)OCCO4)cc1	–	·	·	·	–	·
CC1CCCN(Cc2c(O)ccc3c2O/C(=C\c2ccco2)C3=O)C1 (configuration not stated)	–	–	35.5µM	–	3.55µM	?
O=C(CSc1nccn1Cc1ccc(F)cc1)Nc1nc2ccccc2s1	–	·	·	·	–	·
O=c1cc(-c2ccccc2Cl)oc2c(NS(=O)(=O)c3cc(Cl)cc(Cl)c3O)ccc(O)c12	32µM	–	–	–	50µM	15µM
COc1ccc2[nH]c3c(=O)n(Cc4ccc(C(=O)N5CCC(C(N)=O)CC5)cc4)c(=S)[nH]c3c2c1	?	–	22µM	–	3.2µM	21µM
O=C(NCCCCNC(=O)c1ccc(F)cc1)c1ccc(F)cc1	–	–	–	–	–	–
O=c1c2ccccc2nc2c3ccccc3c(NCCN3CCOCC3)nn12	·	·	–	–	–	·
COc1ccccc1Nc1c2c(nc3ccc(NC(=O)c4cccc(F)c4)cc13)CCCC2	–	·	·	·	?	·
O=[N+]([O-])c1ccc(C=NNc2ccccc2)cc1	–	–	·	·	·	–
CN(C)C(=O)c1ccc(NC(=O)COC(=O)C2CCN(S(=O)(=O)c3ccc4c(c3)OCCO4)CC2)cc1	–	–	·	–	40µM	–
COc1ccc(Cl)cc1NC(=O)c1ocnc1C	–	–	–	–	50µM	–
Cc1cccc(NC(=O)N2CC=C(c3c[nH]c4ccccc34)CC2)c1C	–	·	·	·	?	·
O=c1oc(-c2cccc(S(=O)(=O)N3CCOCC3)c2)nc2ccccc12	–	–	?	–	10µM	–
COc1ccc(/C=N/NC(=O)CN(c2ccc(OC)cc2)S(=O)(=O)c2ccccc2)cc1	–	–	–	–	?	27µM
c1ccc(C(c2ccccc2)N2CC3(CCNCC3)C2)cc1	?	·	–	·	–[12.7 µM]	·
COC(=O)Cn1ncn2c(cc3oc(C)cc32)c1=O	–	–	56µM	–	?	–
CCc1ccc(NC(=O)CSc2nnc(Cc3cccn3C)n2-c2ccc(F)cc2)cc1	–	–	–	–	?	–
Cc1ccc(CCNC(=O)CN2CCN(Cc3ccc(Cl)cc3)C2=O)cc1	–	·	·	·	–	·
O=C(CN1C(=O)C2CC=CCC2C1=O)Nc1ccccc1N1CCCC1 (configuration not stated)	–	–	·	–	50.1µM	–
Cc1cccc(-n2c(O)c(C=Nc3cc(O)ccc3C)c3ccccc3c2=O)n1	?	–	–	?	–	?
C=C(C)C(O)/C=C/CCCCCCC (configuration not stated)	·	·	–	·	·	·
CSCc1ccc(C(=O)NC(C)c2cnn(-c3ccccn3)c2C)o1 (configuration not stated)	–	–	–	–	35.5µM	–
CC(=O)c1cccc(OCC(=O)N(C)CC(=O)Nc2ccc(F)cc2)c1	–	–	–	–	–[12.7 µM]	30µM
COc1ccc(-c2cn3c4c(sc3n2)CCCC4)cc1	–	–	79.4µM	–	50.1µM	–
Cc1ccsc1/C=N/Nc1cccc(C(=O)O)c1	–	–	–	–	45µM	–
SMILES	VDR inhibitor	CCT modulator	Sfp inh	Mm-Cpn inhibitor	G9a inh	PLK1 PBD inh
COc1ccccc1C(CCN(Cc1cccs1)C(C)=O)c1ccco1 (configuration not stated)	?	–	20µM	–	44.7µM	–
CCCCN(C)CCCNC(=O)C1CCN(S(=O)(=O)CCC)CC1	–	·	·	·	–	·
Cc1ccc2oc3c(c(=O)c2c1)C(c1ccccc1F)N(CCCN1CCOCC1)C3=O (configuration not stated)	–	·	·	·	–	·
CCc1nnc(NC(=O)c2ccc(Cl)nc2)s1	–	–	–	–	?	–
CN=c1scc(-c2ccc(OC)cc2)n1/N=C(\C)c1cccnc1	–	–	–	–	31.6µM	–
Cc1ccc(-c2nc3ccccc3o2)cc1NC(=O)c1cccc2c(Cl)cccc12	–	·	·	·	–	·
COc1ccc(-c2cc(C(=O)Nc3ccc(S(=O)(=O)Nc4onc(C)c4C)cc3)c3ccccc3n2)cc1	–	–	–	–	50µM	?
CCOC(=O)C1C(C(=O)OC)=C(CC(C)C)c2ccccc2N1S(=O)(=O)C(F)(F)F (configuration not stated)	–	·	–	·	–	·
COc1ccc(N2CCN(S(=O)(=O)c3ccc(C4CCCCC4)cc3)CC2)cc1	–	·	·	·	–	·
O=S(=O)(Nc1cc(Sc2ncn[nH]2)c(O)c2ccccc12)c1ccccc1	?	–	8.9µM	–	1.4µM	2.1µM
CCn1cc(C(=O)NCc2ccc(C)o2)c2cc(OC)c(OC)cc2c1=O	–	–	35µM	–	?	–
O=C(COC(=O)c1ccc(Br)o1)Nc1nc2ccccc2s1	–	–	–	–	–	–
Cc1ccc(S(=O)(=O)N/N=c2\sc3ccccc3n2C)cc1	–	–	–	–	0.79µM	–
Cn1cc(/C=C2\SC(=O)N(c3ccccc3)C2=O)c2ccccc21	–	–	–	–	–	–
C(=C\c1nc(-c2ccccc2)oc1Nc1ccc2ccccc2c1)/c1ccccc1	–	·	–	·	·	·
Nc1ccc2nc(-c3cc(Cl)c(N)c(Cl)c3)[nH]c2c1	?	–	?	?	?	24µM
CCOC(=O)c1c[nH]n(-c2ccc(C)cc2)c1=O	–	–	–	–	50.1µM	–
CN1CCN(C(c2ccc(Cl)cc2Cl)c2sc3nc(-c4ccco4)nn3c2O)CC1 (configuration not stated)	–	·	·	·	–	·
Cc1ccsc1/C=N/N1CCOCC1	–	–	–	–	–	–
C[n+]1c(-c2ccccc2)cc2c(=Cc3ccc([N+](=O)[O-])cc3)c3ccccc3n21	?	–	·	·	·	2.1µM
COc1cccc(/C=N/Nc2nn3cnnc3c3ccccc23)c1	–	–	56µM	–	–	–
COc1cccc2c1OC(=O)CC2c1ccc(C)cc1 (configuration not stated)	–	·	–	·	–	·
O=[N+]([O-])/C(C(Cl)=C(Cl)Cl)=C(/NC1CC1)Sc1ccccc1	?	–	–	–	40µM	?
O=c1[nH]cc(CCCc2ccccc2)c(=O)[nH]1	·	-49	·	·	·	–
